PKM2 act: increases activity of human pyruvate kinase M2. purified PKM2, Kinase-Glo ATP luminescence, activation; response scale: 0% is enzyme alone, no compound. Potency, µM (doses to about 57.5 µM), without a hit: at the top dose activation, usual class: activators. 260,000 compounds, 0.34% hits; also: potency is read from the fitted curve at half-maximal effect; % is scaled to controls: 0 for no effect and ±100 for the full control effect; nearly all actives have a fitted effect of over 55% in size
Target sequence (P14618 whole entry, looked up): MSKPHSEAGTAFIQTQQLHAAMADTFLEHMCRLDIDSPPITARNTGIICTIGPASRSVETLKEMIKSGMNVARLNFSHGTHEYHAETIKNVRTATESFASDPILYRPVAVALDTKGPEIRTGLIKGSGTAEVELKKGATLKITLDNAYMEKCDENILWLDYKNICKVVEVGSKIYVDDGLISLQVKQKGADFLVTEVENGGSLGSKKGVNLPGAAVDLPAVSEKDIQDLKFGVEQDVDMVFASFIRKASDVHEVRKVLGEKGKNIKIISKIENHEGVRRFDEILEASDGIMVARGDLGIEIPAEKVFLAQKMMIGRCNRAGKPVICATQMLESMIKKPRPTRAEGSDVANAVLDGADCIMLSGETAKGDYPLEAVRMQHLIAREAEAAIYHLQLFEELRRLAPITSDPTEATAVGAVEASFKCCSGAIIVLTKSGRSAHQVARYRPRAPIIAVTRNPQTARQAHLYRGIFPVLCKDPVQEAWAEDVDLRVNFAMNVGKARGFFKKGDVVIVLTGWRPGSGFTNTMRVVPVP
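ATP formation by purified human PK-M2, quantified via coupled luciferase luminescence after 1 h at room temperature with 0.1 mM ADP and 0.5 mM PEP final.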
BRCA1 expr act: activators of BRCA1 expression. Potency, µM (doses to about 46.1 µM), inactives show at the highest dose activation, actives largely listed as activators. MCF7-BRCA1-FFLuc reporter, luminescence, 48 h; response scale: scaled: vehicle 0%, 10 µM genistein 100%. 380,000 compounds, 1.1% hits; also: potency is read from the fitted curve at half-maximal effect; nearly all actives have a fitted effect of over 80% in size
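Luminescence from a BRCA1-driven firefly luciferase in MCF7 cells was the read-out, taken 15 min after substrate addition following 48 h compound exposure at 37 °C. Data were normalized to a 10 microM genistein control and DMSO vehicle.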
TSG101-PTAP inh: blocks PTAP/TSG101 interaction to inhibit HIV-1 budding; Fluorescence polarization, FITC-PTAP peptide / Tsg101 binding; Potency, µM (doses to about 115 µM), inactives show at the highest dose activity change, negative = inhibition, actives largely listed as inhibitors; 340,000 tested, under 10 active; active = well fitted inhibition curve with a large enough effect in the main read-out, with a control signal flat, not every such curve was filed as active; inconclusive = small, poorly fitted or top-dose-only effect, or effect the other way, or a change in a side signal; inactive = no such curve, though single readings can be large or run the other way; also: potency is read from the fitted curve at half-maximal effect; % of control where 0% means no effect
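Tsg101 binding domain (10 uM final) was mixed with compound and a FITC-labeled PTAP peptide (50 nM final) in HEPES pH 7.5 buffer with NaCl, Tween 20, EDTA and TCEP; fluorescence polarization was read after 20 min at r.t.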
TRPML1 inh: inhibitors of human TRPML1 channel; 390,000 compounds, 0.02% hits; activity change, negative = inhibition, % (test concentration not listed); TRPML1-inducible cells, Ca2+ dye fluorescence, FDSS; stronger effect = lower value; inhibition of EC80 agonist-evoked calcium signal; in the data active = activity change below about -50%; inconclusive = between about -30% and that limit;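 also: stimulus is agonist 54-4 at its EC80 concentration; % is scaled to controls: 0 for no effect and ±100 for the full control effect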
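Tet-induced TRPML1-DL cells loaded with Ca8 no-wash calcium dye were read kinetically on FDSS. Compound addition was followed by EC80 agonist 54-4 (4 uM final); inhibition was read over 110 s.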
IL2 activator: IL-2 activation | IL-2 activation reporter assay, cell-based qHTS; stimulated with anti-CD3/CD4/CD28 beads; in transgenic mouse T cells | activation, % (series mostly up to about 46 µM) | 360,000 compounds, 0.065% hits | AID 652025; in the data active = activation above about 50%; inconclusive = mostly about 30% to 49%; also: 0% is about no effect
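Unstimulated transgenic mouse T cells, 750 per well, received compound and, after 60 minutes, anti-CD3/anti-CD4 bead plus anti-CD28 stimulation. EGFP and DsRed were quantified after 18 hours.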
TRPML1 agonist: human mucolipin-1 channel agonism | Q9GZU1 | TRPML1-expressing cells, Ca2+ dye fluorescence, FDSS | 410,000 compounds, 0.12% hits | activation, % (no concentration beside the values); in the data active = activation above about 50%; inconclusive = mostly about 30% to 49%; also: 0% is about no effect
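Tetracycline-induced TRPML1-DL cells are seeded and incubated overnight before loading with a no-wash Ca2+ dye and quencher. Agonist activity is taken from the 110 s fluorescence read following compound pin-transfer on an FDSS, before EC80 54-4 challenge.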
Active calls of the source: *; ? = inconclusive; · = not tested or not shown; [ ] = dose if it differs, or a comment. An excerpt weighted towards active compounds, which were near 1.3% of everything screened. Unless noted, calls follow the shape of the dose curve; as a rule, active = well fitted activation curve with a large enough effect; inconclusive = small, poorly fitted or top-dose-only effect; inactive = no such curve, though single readings can be large or run the other way.

SMILES | PKM2 act | BRCA1 expr act | TSG101-PTAP inh | TRPML1 inh | IL2 activator | TRPML1 agonist
CC(/C=N\NC(=O)c1cc(C)oc1C)=C\c1ccccc1 | -4% | 2µM* | -3% | 4 | -2 | 0
c1cnc(SCCCOc2ccc3ccccc3c2)nc1 | -1% | 11µM* | 0% | 13 | 5 | 2
O=[N+]([O-])c1ccc(NN=Cc2ccccc2O)nc1 | · | -64% | -2% | 26 | 0 | 2
O=C(c1ccco1)N1CCN(C(=O)c2cc(-c3ccccn3)nc3ccccc23)CC1 | 20µM* | 12% | -3% | -8 | 0 | 1
CCNC(=O)c1c(NC(=O)c2nc(SC)ncc2Cl)sc2c1CCCC2 | · | 12% | · | · | · | 0
C[n+]1ccnc2ccccc21 | · | -13% | · | · | · | 2
CC(C)(CC(=O)O)CC(=O)N1CCN(c2nc3ccc(Cl)cc3s2)CC1 | · | 49% | -4% | · | -3 | ·
CCOc1cc2[nH]c(=O)n(CCCCC(=O)N3CCN(c4ccccc4OC)CC3)c(=O)c2cc1OCC | · | · | · | 14 | · | -1
CSCCNC(=O)c1ccc(C(C)(C)C)cc1 | -6% | 7.1µM* | -3% | 11 | 0 | 0
CSc1ccc(/C=C2\C=C(C(O)c3ccc(SC)cc3)c3ccccc32)cc1 (stereo not given) | · | 0% | · | · | · | 0
O=C1C[C@H]2[C@H](CO)[C@@H](OC(=O)c3ccc(-c4ccccc4)cc3)C[C@H]2O1 | 0% | 13µM* | -1% | 0 | -1 | 0
Cc1cc(/C=C/c2nc3ccccc3s2)ccc1N(C)C | · | -9% | · | · | · | 1
Cc1cc(N2CCN(S(=O)(=O)c3ccc4ccccc4c3)CC2)n2ncnc2n1 | 18µM* | -13% | -5% | -10 | 0 | 0
O=C(NCCc1cccs1)c1ccc(Cl)c(Cl)c1 | 0% | 4µM* | 2% | 5 | -2 | 3
O=c1oc(-c2ccccc2)nc2sc3c(c12)CCCC3 | -10% | -40% | -6% | 25 | -1 | 1
COc1ccc(-c2nc3c(c(SCC(=O)N4CCCCC4)n2)Cc2cc(C)ccc2O3)cc1 | · | · | · | -11 | · | 0
O=C(NCC1COc2ccccc2O1)c1ccccc1 (stereo not given) | 8% | 7.9µM* | 2% | -5 | 2 | 1
COc1ccc(C(=O)/C=C/C(=O)N(CC(=O)NC2CCCCC2)Cc2cccs2)c(O)c1 | 13µM* | -90% | -6% | -1 | 0 | 0
O=C(NNc1c(Cl)cccc1Cl)c1sccc1Cl | 16µM* | -20% | -2% | -5 | -1 | 0
COCCCNC(=O)C(C#N)c1nc2ccccc2nc1N1CCN(Cc2ccccc2)CC1 (stereo not given) | -1% | -46% | -9% | 6 | 96* | 1
O=c1/c(=C/c2ccc([N+](=O)[O-])cc2)sc2n1CCCN=2 | -5% | 3.5µM* | -2% | 10 | 0 | 0
CCOc1ccc(NS(=O)(=O)c2ccc3c(c2)CCN3C(=O)C2CCC2)cc1 | 9% | -31% | 1% | 19 | 0 | 0
COc1cc(OC)c(NC(=O)CSc2nccn2C)cc1Cl | · | -41% | · | 16 | · | 2
CNc1oc(-c2cccs2)nc1C#N | 0% | 0% | 0% | -12 | -4 | -2
C(=N\n1cnnc1)/c1cccn1-c1ccccc1 | 28µM* | 5% | -1% | 3 | -1 | 1
SMILES | PKM2 act | BRCA1 expr act | TSG101-PTAP inh | TRPML1 inh | IL2 activator | TRPML1 agonist
COC(=O)[C@@]1(Cc2ccccc2)[C@H]2c3cc(C(=O)N4CCCC4)n(C)c3C[C@H]2CN1C(=O)c1ccccc1 | 0% | · | · | · | · | ·
CCCn1c(COc2ccccc2OC)nc2ccccc21 | 16µM* | -6% | -6% | 19 | -4 | 1
Cc1cc(C(=O)CN2C(=O)NC3(CCCCC3C)C2=O)c(C)n1Cc1cccs1 (stereo not given) | -4% | 4.5µM* | -2% | 8 | -2 | 0
CN(C)c1cccc(C(=O)NC2CCCCCC2)c1 | -11% | 10µM* | -4% | -2 | -1 | 0
NC(N)=Nc1ccc(/C=C2\C=Cc3ccccc32)cc1 | · | -43% | · | · | · | -1
C/C(=N/NC(=O)c1cccs1)c1ccco1 | -25% | 13µM* | -1% | 8 | -1 | -1
Cc1cc(-c2ccccc2)nc(N2CCC(C(=O)NC(C)C)CC2)n1 | 0% | 2µM* | -10% | -25 | -1 | 1
O=C(NC1CCCC1)c1cc(-c2ccccc2O)on1 | 1% | 2.8µM* | -1% | 2 | 3 | -1
Cc1cc(C)n2nc(SCc3cc(=O)oc4cc(C)c(C)cc34)nc2n1 | -9% | · | · | · | · | ·
Cc1cccc(CC(=O)NCC2CCCCC2)c1 | 1%[11.5 µM] | 10µM* | -11% | · | 2 | ·
COc1ccc(-c2noc(CC(=O)N(C)c3cccc(C)c3)n2)cc1 | · | · | · | 3 | · | 1
COc1ccc(OCCSc2ncccn2)cc1 | -3% | ? | -1% | -8 | -1 | 0
Cc1ccc(NC(=O)COC(=O)c2ccccc2OCC(=O)N(C)C)cc1 | · | 7% | · | · | · | -1
O=C(c1cccs1)N(Cc1ccco1)Cc1cc2ccccc2[nH]c1=O | 22µM* | -10% | -9% | 1 | -3 | 2
CC1=C(C(=O)Nc2ccc(C)cc2C)C(c2ccc[nH]2)n2ncnc2N1 (stereo not given) | · | 0% | · | -7 | · | 2
CSc1ccc(CNC(=O)Cn2ccc3cc(S(=O)(=O)N4CCCC4)ccc32)cc1 | · | · | · | -19 | · | 3
OC(CN1C=CCc2ccccc21)c1ccc(Cl)cc1Cl (stereo not given) | · | ? | · | · | · | 2
Ic1ccc(Nc2nc(NCCN3CCOCC3)nc(N3CCOCC3)n2)cc1 | · | -43% | · | · | · | -1
CC(C)Oc1ccc(Nc2ncnc3ccccc23)cc1 | 1% | 2.5µM* | 5% | 3 | -3 | 1
CN(C)S(=O)(=O)c1cccc(COc2cccnc2[N+](=O)[O-])c1 | -5% | -20% | 1% | -11 | -2 | -1
CC/C(C)=N\N=C\c1c(O)n(CC)c2cc(C3=NNC(=O)CC3)ccc12 | 26% | -46% | 5% | 3 | 1 | -1
Cc1nnc(-c2ccc(N3CCCCCC3)c([N+](=O)[O-])c2)o1 | 0% | 22µM* | -5% | 13 | 2 | 1
Cc1cc(C(=O)O)ccc1-c1ccc(/C=C2\NC(=O)N(Cc3ccccc3Cl)C2=O)o1 | 20µM* | 3% | 5% | -6 | -2 | 0
O=C(NCc1ccccn1)c1c(O)c2cccc3c2n(c1=O)CC3 | 8.9µM* | 5% | -6% | -10 | 0 | -1
O=C(CSc1nc(=O)n2cc(Cl)ccc2n1)Nc1ccc2c(c1)OCO2 | · | -2% | -3% | 3 | 312* | 0
O=C(c1ccc(Cl)cc1)N1CCc2ccccc21 | -2% | 85% | -1% | · | -1 | ·
COc1cccc(/C=C/C(=O)NCC2CCCCC2)c1 | · | 53% | -1% | 11 | 0 | -1
O=C(OCC(=O)N1CCc2ccccc2C1)c1c(F)cccc1Cl | · | 6.3µM* | -9% | 4 | -1 | 0

High-throughput results as filed in PubChem.
